The source of these data is PMC8384837, “Expanding the binding specificity for RNA recognition by a PUF domain”.

Common to all, as to test: yeast three-hybrid, YBZ-1, SC-Leu-His + 0.5 mM 3-AT, 4 days
Holding throughout (settings): tags: N-Gal4 AD-HA kept; label: inside an RPR1-promoter hybrid RNA with tandem MS2 sites; ssRNA

One test concerns the target T1, PUM1 PUF domain R6-EWG (Homo sapiens, UniProt Q14671 828-1176, N1043E;Y1044W;Q1047G).
T1 sequence: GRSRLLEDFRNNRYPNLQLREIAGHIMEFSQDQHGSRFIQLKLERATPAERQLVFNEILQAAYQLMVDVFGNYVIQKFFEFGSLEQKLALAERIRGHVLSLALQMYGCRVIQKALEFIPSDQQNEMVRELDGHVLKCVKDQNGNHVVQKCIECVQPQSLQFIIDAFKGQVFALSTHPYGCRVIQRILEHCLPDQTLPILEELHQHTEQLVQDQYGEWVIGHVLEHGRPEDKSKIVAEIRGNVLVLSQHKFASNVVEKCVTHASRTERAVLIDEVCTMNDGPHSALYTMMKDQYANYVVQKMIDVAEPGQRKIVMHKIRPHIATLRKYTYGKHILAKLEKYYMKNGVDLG
The procedure, abridged: (§1)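 The interaction score is the log change in how often each variant appears, from input to selection. Frequencies came from PCR-amplified, Illumina-sequenced repeat regions of Pumilio-1 PUF domain libraries grown in strain YBZ-1 (LexA–MS2 coat fusion, HIS3 reporter) alongside matching RNA elements. Input plates were SC-Leu and selection plates were SC-Leu-His + 0.5 mM 3-AT, each for four days, and the log2 calculation used a pseudocount of 1 where a variant was absent.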

A further test concerns the target T2, PUM1 PUF domain R6-VWM (Homo sapiens, UniProt Q14671 828-1176, N1043V;Y1044W;Q1047M).
T2 sequence: T1 sequence with E216V, G220M
In short, it runs like this: as §1

The next test has as its target PUM1 PUF domain R8-QFR (Homo sapiens, UniProt Q14671 828-1176, N1122Q;Y1123F;Q1126R). The procedure, abridged: as §1
The target of a further test is PUM1 PUF domain R8-QYP (Homo sapiens, UniProt Q14671 828-1176, N1122Q;Q1126P). The procedure, abridged:
as §1

Another test has as its target PUM1 PUF domain R8-RRR (Homo sapiens, UniProt Q14671 828-1176, N1122R;Y1123R;Q1126R). The procedure, abridged: as §1
For the next test, the target named is PUM1 PUF domain R5-GSE (Homo sapiens, UniProt Q14671 828-1176, C1007G;R1008S;Q1011E). The procedure, abridged: as §1
In another test the target is PUM1 PUF domain R3-IFR (Homo sapiens, UniProt Q14671 828-1176, C935I;R936F;Q939R). In short, it runs like this: as §1
In a further test the target is PUM1 PUF domain R3-RRP (Homo sapiens, UniProt Q14671 828-1176, C935R;Q939P). In short, it runs like this: as §1
Another test concerns the target PUM1 PUF domain R7-LSV (Homo sapiens, UniProt Q14671 828-1176, S1079L;N1080S;E1083V). In short, it runs like this:
as §1

The target of the next test is PUM1 PUF domain R4-QPA (Homo sapiens, UniProt Q14671 828-1176, N971Q;H972P;Q975A). The procedure, abridged:
as §1

Substitutions are numbered along the chain they refer to.

As to “GGCUAGAACUAGUGGAUCCCCCGGCGCCCGGCGGCUCGAGCCCGGGUAAGUGUAAAUAGUCUGCAUGCCGCCGGGCGCCAUGCCUGCAGGUCGACUCUAGAAAACAUG”, the binding signal was 4.03 log2 enrichment (interaction score) in the test with PUM1 PUF domain R6-EWG; 4.44 log2 enrichment (interaction score) in the test with PUM1 PUF domain R6-VWM; 4.27 log2 enrichment (interaction score) in the test with PUM1 PUF domain R8-QFR; 2.62 log2 enrichment (interaction score) in the test with PUM1 PUF domain R8-QYP; 5.23 log2 enrichment (interaction score) with PUM1 PUF domain R8-RRR.

Consider “GGCUAGAACUAGUGGAUCCCCCGGCGCCCGGCGGCUCGAGCCCGGGUAAGUGAAAAUAGUCUGCAUGCCGCCGGGCGCCAUGCCUGCAGGUCGACUCUAGAAAACAUG”, for which the results for the binding signal with PUM1 PUF domain R6-EWG and in the test with PUM1 PUF domain R6-VWM were 1.75 log2 enrichment (interaction score) and 6.06 log2 enrichment (interaction score), respectively.

Turning to “GGCUAGAACUAGUGGAUCCCCCGGCGCCCGGCGGCUCGAGCCCGGGUAAGCGUAAAUAGUCUGCAUGCCGCCGGGCGCCAUGCCUGCAGGUCGACUCUAGAAAACAUG”, the results for the binding signal in the test with PUM1 PUF domain R8-QFR and with PUM1 PUF domain R8-RRR were 5.16 log2 enrichment (interaction score) and 5.62 log2 enrichment (interaction score), respectively.

In the case of “GGCUAGAACUAGUGGAUCCCCCGGCGCCCGGCGGCUCGAGCCCGGGUAAGUGUGAAUAGUCUGCAUGCCGCCGGGCGCCAUGCCUGCAGGUCGACUCUAGAAAACAUG”, in the test with PUM1 PUF domain R5-GSE, the binding signal was 3.41 log2 enrichment (interaction score).

For “GGCUAGAACUAGUGGAUCCCCCGGCGCCCGGCGGCUCGAGCCCGGGUAAGUGUAAUUAGUCUGCAUGCCGCCGGGCGCCAUGCCUGCAGGUCGACUCUAGAAAACAUG”, the binding signal with PUM1 PUF domain R3-IFR is 3.8 log2 enrichment (interaction score); with PUM1 PUF domain R3-RRP, 4.3 log2 enrichment (interaction score).

Regarding “GGCUAGAACUAGUGGAUCCCCCGGCGCCCGGCGGCUCGAGCCCGGGUAAGUUUAAAUAGUCUGCAUGCCGCCGGGCGCCAUGCCUGCAGGUCGACUCUAGAAAACAUG”, in the test with PUM1 PUF domain R7-LSV, the binding signal was 4.05 log2 enrichment (interaction score).

For “GGCUAGAACUAGUGGAUCCCCCGGCGCCCGGCGGCUCGAGCCCGGGUAAGUGUAUAUAGUCUGCAUGCCGCCGGGCGCCAUGCCUGCAGGUCGACUCUAGAAAACAUG”, the binding signal with PUM1 PUF domain R4-QPA is 3.55 log2 enrichment (interaction score).

As for “GGCUAGAACUAGUGGAUCCCCCGGCGCCCGGCGGCUCGAGCCCGGGUAAGUGUAAGUAGUCUGCAUGCCGCCGGGCGCCAUGCCUGCAGGUCGACUCUAGAAAACAUG”, the binding signal with PUM1 PUF domain R3-IFR is 5.53 log2 enrichment (interaction score).
